The list is not random: actives were taken first. Their share in the collection is about 0.85%.
GAA glycogen: GAA glycogen-cleavage inhibition or activation; AID 2100; Potency, µM (series often up to 76.4 µM), inactives show at the top dose activity change, negative = inhibition, actives largely listed as inhibitors; hit rate 0.38% among 300,000; recombinant GAA, glycogen substrate, Amplex Red glucose oxidase fluorescence; P10253;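 note: potency is the fitted concentration of half-maximal effect; 0% = full enzyme reaction and -100% = no-enzyme basal signal; the screen sought inhibitors and activators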
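Natural-substrate format: glycogen cleavage by 4 nM human enzyme, glucose read by Amplex Red coupling (Ex 573, Em 610 nm). Normalized to enzyme and no-enzyme controls.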
Coupling enz: counter-screen for Giardia aldolase inhibitors: coupling enzyme system; coupling enzyme system counterscreen, AmpLite Red fluorescence; activity change, negative = inhibition, % at 58.2 µM, hits read low; hit rate 0.67% among 290,000; in the data active = activity change below about -30%
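Activity here indicates interference with the coupling reaction, not aldolase inhibition. Compounds at 57.5 uM final met coupling enzymes for 10 min at RT; substrate and AmpLite Red detection followed, with a 525/598 nm fluorescence read after 20 min.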
aGlu spleen mod: inhibitors or activators of human alpha-glucosidase in spleen homogenate; P10253; human spleen homogenate, 4-MU-alpha-glucoside fluorescence; Potency, µM (top dose mostly 79.9 µM), without a hit: at the top dose activity change, negative = inhibition, hits mostly inhibitors; hit rate 0.006% among 240,000; AID 2112;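 note: potency is the fitted concentration of half-maximal effect; 0% = enzyme with vehicle and -100% = no enzyme basal signal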
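Compounds were titrated against alpha-glucosidase in spleen homogenate at pH 5.0, with 1 mM 4-methylumbelliferyl substrate for 40 min at 37 C. Reactions were quenched with pH 10 NaOH/glycine and fluorescence measured.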
GAA inh: blocks human lysosomal alpha-glucosidase; purified human GAA, 4-MU-alpha-glucoside fluorescence; Potency, µM (series often up to 76.9 µM), for the others: at the highest dose activity change, negative = inhibition, hits mostly inhibitors; hit rate 0.005% among 200,000; P10253;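 note: potency is the fitted concentration of half-maximal effect; plate controls were uninhibited enzyme wells for no effect and no-enzyme background for full effect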
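Fluorogenic assay: 4 nM human alpha-glucosidase with 400 uM 4-methylumbelliferyl-alpha-D-pyranoside in 50 mM citrate/phosphate, 0.005% Tween-20, pH 5.0, 20 min at room temperature. Compounds tested up to 77 uM; AC50 from Hill fits.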
B2AR arrestin: recruits beta-arrestin to the human beta2-adrenergic receptor; AID 492947; hit rate 0.02% among 330,000; P07550; Potency, µM (series often up to 46.1 µM), inactives show at the highest dose activation, actives largely listed as activators; beta-arrestin recruitment to beta2AR, cell-based reporter;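 note: potency is the fitted concentration of half-maximal effect; 0% = DMSO controls and full agonism = EC100 isoproterenol or metaproterenol; nearly all actives have a fitted effect of over 65% in size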
Target sequence (P07550 whole entry, looked up): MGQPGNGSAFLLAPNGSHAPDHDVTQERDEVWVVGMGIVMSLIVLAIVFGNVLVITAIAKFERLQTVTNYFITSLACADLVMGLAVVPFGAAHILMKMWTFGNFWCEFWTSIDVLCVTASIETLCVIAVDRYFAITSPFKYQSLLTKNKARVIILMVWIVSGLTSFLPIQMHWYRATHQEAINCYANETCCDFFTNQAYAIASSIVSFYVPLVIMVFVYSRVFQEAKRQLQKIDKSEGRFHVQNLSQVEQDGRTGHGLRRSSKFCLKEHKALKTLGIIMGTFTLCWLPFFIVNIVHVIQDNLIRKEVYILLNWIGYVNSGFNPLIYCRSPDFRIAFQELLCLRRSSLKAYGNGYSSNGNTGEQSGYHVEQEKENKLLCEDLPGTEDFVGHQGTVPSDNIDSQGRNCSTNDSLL
* = called active by the depositor; [ ] = remark or other dose. Unless noted, calls come from the whole dose curve; as a rule, active = well fitted curve in the direction sought with a large enough effect; inconclusive = small, poorly fitted or top-dose-only effect, or another doubt; inactive = no such curve, though single readings can be large; an effect the other way counts as inactive or inconclusive. Unless noted, % is set by controls: 0 for no effect and ±100 for the full control effect.

How did Cc1cccc(CNc2ncncc2-c2cccc(NS(C)(=O)=O)c2)c1 do in these assays?
Coupling enz: -1.0; aGlu spleen mod: -6.9%

Results for N#Cc1cccc(NC(=O)Nc2cccs2)c1 ?
GAA glycogen: inconclusive; Coupling enz: -0.9; aGlu spleen mod: 1.6%; GAA inh: 0.7%; B2AR arrestin: 0.0%

How did COCCCNC(=O)CC(=O)N/N=C\c1ccc(SC)cc1 do in these assays?
GAA glycogen: -5.8%; Coupling enz: -70.0*; aGlu spleen mod: -2.1%; GAA inh: 9.8%; B2AR arrestin: -1.0%

What do the screens show for `COC(=O)c1nn(-c2ccc(OC)cc2)c(=O)cc1Sc1ccc(C)cc1`?
GAA glycogen: -12.2%; Coupling enz: -10.9; aGlu spleen mod: 0.0%; GAA inh: -2.5%; B2AR arrestin: -0.3%

Results for Cc1nnc(Sc2cc(NCCCO)c([N+](=O)[O-])c3nonc23)s1 ?
GAA glycogen: 2.3%; Coupling enz: -36.5*; aGlu spleen mod: -1.5%; GAA inh: -5.6%; B2AR arrestin: 0.0%

Results for CCOC(=O)CCN1C(=O)[C@@H]2[C@H]3C(=CC[C@H]2C1=O)C(=O)[C@H]1O[C@H]1[C@H]3O ?
Coupling enz: -1.0; aGlu spleen mod: -19.9%[17.4 µM]

What do the screens show for `CC(=O)Nc1ccc(S(=O)(=O)NNC(=O)C(=O)NNc2ccccn2)cc1`?
GAA glycogen: inconclusive; Coupling enz: 1.1; aGlu spleen mod: -6.6%; GAA inh: 1.6%; B2AR arrestin: 0.0%

Results for CCC1(CC)Cc2ccccc2C2=C(C(=O)N3CCCCC3)C(=O)C(=O)N21 ?
GAA glycogen: -10.3%; Coupling enz: -34.4*; aGlu spleen mod: 0.0%; GAA inh: 2.2%; B2AR arrestin: 0.0%

What do the screens show for `Cc1c(N/C=C(\Cl)C(=O)C(F)(F)F)c(=O)n(-c2ccccc2)n1C`?
GAA glycogen: 31.6µM*; Coupling enz: -3.2; aGlu spleen mod: 0.7%; GAA inh: -6.4%; B2AR arrestin: 0.0%

How did NC(N)=NCCC[C@H](N)C(=O)NCC(=O)N[C@@H](CC(=O)O)C(=O)O do in these assays?
Coupling enz: 1.2; aGlu spleen mod: 0.3%

What do the screens show for `COc1cc(-c2nc3cnccn3c2Nc2ccc3c(c2)OCCO3)ccc1O`?
GAA glycogen: 7.03µM*; Coupling enz: -0.1; aGlu spleen mod: -6.0%; GAA inh: -8.4%; B2AR arrestin: -0.1%

What do the screens show for `CC1(C)C(=O)C(c2ccccc2)=C2CN3C(=O)N(CCc4ccccc4)C(=O)C3(Cc3ccc(F)cc3)C=C21` (configuration not stated)?
Coupling enz: -0.3; aGlu spleen mod: 12.3%

Results for O=c1c(O)cccc2cc(O)c(O)c(O)c12 ?
GAA glycogen: 14.1µM*; Coupling enz: -36.5*; aGlu spleen mod: -1.7%; GAA inh: -7.7%; B2AR arrestin: -1.1%

Results for COc1cc(/C=C2\N=C3CCCCCN3C2=O)ccc1O ?
GAA glycogen: -25.0%; Coupling enz: 0.5; aGlu spleen mod: -9.2%; GAA inh: -10.1%; B2AR arrestin: -1.7%

How did CC(O)[C@@H]1NC(=O)[C@H](CCCN)NC(=O)[C@@H](Cc2c[nH]c3ccccc23)NC(=O)[C@H](Cc2ccc(O)cc2)NC(=O)[C@@H](NC(=O)[C@H](N)Cc2ccccc2)CSSC(C)(C)C(C(=O)N[C@H](C(N)=O)[C@@H](C)O)NC1=O (some centres not stated) do in these assays?
Coupling enz: 0.1; aGlu spleen mod: -0.3%

What do the screens show for `CC(=O)c1ccc(NC(=O)CN2CCN(c3ncccn3)CC2)cc1`?
GAA glycogen: 4.6%; Coupling enz: -54.8*; aGlu spleen mod: -3.6%; GAA inh: 0.1%; B2AR arrestin: 0.2%

Results for C[C@H]1C=CC(=O)C[C@H]1c1c(F)cccc1Cl ?
Coupling enz: -1.1; aGlu spleen mod: -3.9%

How did COc1cc(OC)c([N+](=O)[O-])cc1/C=N/NC(=O)c1ccncc1 do in these assays?
GAA glycogen: -9.5%; Coupling enz: -42.4*; aGlu spleen mod: 2.7%; GAA inh: 3.1%; B2AR arrestin: -0.1%

Results for COc1ccc(-c2c3c(=O)n(C)c(=O)n(C)c3c3c(-c4ccc(C)cc4)nc4ccccc4n23)cc1 ?
GAA glycogen: 6.2%[76.3 µM]

Screening results as filed in PubChem.
